{"source": "PubChem BioAssay (Tox21)", "note": "Results filed as inconclusive are left out. A call without a number means that no potency is given here. Activity calls are given as the source filed them. Calls come from the whole dose curve.", "data": [{"experiment": "p53 small molecule agonists, cell-based qHTS assay with human liver microsomes: qHTS cell viability counter screen (AID 1963579); note: nearly all actives have a fitted effect of over 45% in size", "settings": "p53RE-bla HCT-116 viability, ATP luminescence, 16 h, HLM; series mostly up to 66 µM", "text": "National Center for Advancing Translational Sciences [NCATS]\nDivision of Preclinical Innovation [DPI]\nU.S. Environmental Protection Agency [EPA]\nNational Institutes of Environmental Health Sciences [NIEHS]\nNational Toxicology Program [NTP]\nU.S. Food and Drug Administration [FDA]\np53, a tumor suppressor protein, is activated following cellular insult, including DNA damage and other cellular stresses. The activation of p53 regulates cell fate by inducing DNA repair, cell cycle arrest, apoptosis, or cellular senescence. The activation of p53, therefore, is a good indicator of DNA damage and other cellular stresses. […] The activation of the reporter gene under culture conditions can be detected by fluorescence intensity. This cell line was used to screen the Tox21 10K compound library in the condition of presence of human liver microsomes and to identify agonists that activate the p53 signaling pathway after in vitro metabolic activation (Ooka et al., Archive of Toxicology 96:1975-1987, 2022).\nTox21 Assay Protocol Summary:\nThe p53RE-bla cells were dispensed at 4,000cells/3ul/well in 1536-well black-clear bottom plates. After the assay plates were incubated at 37 C, 5% CO2 incubator for 5 hours, 23 nL of compounds dissolved in DMSO, positive controls or DMSO only was transferred to the assay plate. Following compound addition, 3 uL of human liver microsomes (XenoTech, Kansas City, KS) at final concentration of 0.5 mg/mL and 1uL of B-Nicotinamide adenine dinucleotide 2'-phosphate (NADPH) at final concentration of 0.5 mg/mL were transferred to the assay plate. The plates were incubated at 37 C for 16 hours. 1 uL of LiveBLAzer detection mixture was added to each well and the plates were incubated at room temperature in the dark for 2 h. Fluorescence intensity at 460 and 530 nm emission and 405 nm excitation were measured by an Envision plate reader. For cell viability readout that measures cytotoxicity, 4 ul/well of CellTiter-Glo reagent was added into the assay plates using a Flying Reagent Dispenser. After 30 min incubation at room temperature, the luminescence intensity in the plates was measured using a ViewLux plate reader.", "values": [{"smiles": "CCOC(=O)O[C@H](C)OC(=O)c1ccc2c(c1)cc(C(=O)NC1CCN(C(C)C)CC1)n2Cc1cc(-c2ccc(Cl)s2)on1", "Potency": "inactive"}, {"smiles": "CCCCCC[C@@H](O)C/C=C\\CCCCCCCC(=O)OCC(O)CO", "note": "(stereo not given in full)", "Potency": "inactive"}, {"smiles": "COc1ccccc1Oc1c(NS(=O)(=O)c2ccc(C(C)(C)C)cc2)nc(-c2ncccn2)nc1OCCO", "Potency": "inactive"}, {"smiles": "O=C(CCCCCCCCc1cccnc1)N1CCC(C=C(c2ccccc2)c2ccccc2)CC1", "Potency": "inactive"}, {"smiles": "COc1ccc(NS(=O)(=O)c2ccc(N)cc2)nn1", "Potency": "inactive"}, {"smiles": "Cc1cccc(C)c1NC(=O)CN1CCCC1", "Potency": "inactive"}, {"smiles": "Cc1ccc2cccnc2c1", "Potency": "inactive"}, {"smiles": "O=[N+]([O-])c1cccc(I)c1", "Potency": "inactive"}, {"smiles": "CCCCCCCC(=O)OCC", "Potency": "inactive"}, {"smiles": "CN1CCC(=C2c3ccccc3CCc3sccc32)CC1", "Potency": "inactive"}, {"smiles": "Cc1cc(C(C)(C)C)cc(C)c1CC1=NCCN1", "Potency": "inactive"}, {"smiles": "CCN(CC)C(=O)/C(C#N)=C/c1cc(O)c(O)c([N+](=O)[O-])c1", "Potency": "inactive"}, {"smiles": "Cc1occc1C(=O)Nc1ccc(C(=O)N2CCC(F)(F)/C(=C\\C(=O)N3CCC(N4CCCCC4)CC3)c3ccccc32)cc1", "Potency": "inactive"}, {"smiles": "O=C(O)c1cc(Cl)cc(Cl)c1", "Potency": "inactive"}, {"smiles": "CN1CCN(CCCN2c3ccccc3Sc3ccc(Cl)cc32)CC1", "Potency": "inactive"}, {"smiles": "O=C1CCC(C2CCCCC2)CC1", "Potency": "inactive"}, {"smiles": "CC(C)=CCCC(C)C=O", "note": "(stereo not given)", "Potency": "inactive"}, {"smiles": "Nc1ccc(S(=O)(=O)O)cc1", "Potency": "inactive"}, {"smiles": "BrC(Br)C(Br)Br", "Potency": "inactive"}, {"smiles": "Oc1ccccc1Cc1ccccc1O", "Potency": "inactive"}, {"smiles": "COc1ccc(-n2nc(CCC(=O)N(C)O)cc2-c2ccc(Cl)cc2)cc1", "Potency": "inactive"}, {"smiles": "CNS(=O)(=O)CCc1ccc2[nH]cc(C3CCN(C)CC3)c2c1", "Potency": "inactive"}, {"smiles": "Oc1cc(O)c(Cl)cc1Cl", "Potency": "inactive"}, {"smiles": "COC(=O)CCc1ccc(OCC(O)CNC(C)C)cc1", "note": "(stereo not given)", "Potency": "inactive"}, {"smiles": "CCCCOCC(C)O", "note": "(stereo not given)", "Potency": "inactive"}, {"smiles": "CC(=O)Nc1ccc(S(N)(=O)=O)cc1", "Potency": "inactive"}, {"smiles": "Cc1nc2ccc(Cl)cc2[nH]1", "Potency": "inactive"}, {"smiles": "CC(=O)OC(C)c1ccccc1", "note": "(stereo not given)", "Potency": "inactive"}, {"smiles": "Clc1ccc(C(Cn2ccnc2)OCc2c(Cl)cccc2Cl)c(Cl)c1", "note": "(stereo not given)", "Potency": "inactive"}, {"smiles": "O=c1[nH]cccc1O", "Potency": "inactive"}, {"smiles": "O=S1(=O)c2cccc3cccc(c23)N1CCCN1CCN(c2ccc(F)cc2)CC1", "Potency": "inactive"}, {"smiles": "CC1=CCC2C(C1)C2(C)C", "note": "(stereo not given)", "Potency": "inactive"}, {"smiles": "C[C@@]12C(=O)OC(=O)[C@]1(C)C1CCC2O1", "Potency": "inactive"}, {"smiles": "Cc1c(C)c2c(c(C)c1OC(=O)CCC(=O)O)CC[C@@](C)(CCC[C@H](C)CCC[C@H](C)CCCC(C)C)O2", "Potency": "inactive"}, {"smiles": "CC(C)CCCCCCOC(=O)CCCCC(=O)OCCCCCCC(C)C", "Potency": "inactive"}, {"smiles": "NS(=O)(=O)c1cc2c(cc1Cl)CN(C1CCCCC1)C2=O", "Potency": "inactive"}, {"smiles": "COc1cccc(O)c1O", "Potency": "inactive"}, {"smiles": "CCC(C)C(=O)OC", "note": "(stereo not given)", "Potency": "inactive"}, {"smiles": "CC(C)(c1ccc(Oc2ccc3c(c2)C(=O)OC3=O)cc1)c1ccc(Oc2ccc3c(c2)C(=O)OC3=O)cc1", "Potency": "inactive"}, {"smiles": "CCCN(CCC)C(=O)C(CCC(=O)O)NC(=O)c1ccccc1", "note": "(stereo not given)", "Potency": "inactive"}]}]}
